Screen size: about 310,000 compounds; about 14,000 (4.5%) showed an effect of 50% or more. The effect is printed as a negative number. The sample as a whole holds a higher share of strong results than the screen did.
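Also: peak tail current of the secondary pulse compared with the same well before compound.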

The target of the assay is human ether-à-go-go-related gene (hERG) potassium channel (human, UniProt Q12809). Nature of the assay: primary screen, population patch clamp on CHO cells stably expressing hERG; higher = less effect of the substance.
Sequence of human ether-à-go-go-related gene (hERG) potassium channel (Q12809 whole entry, looked up): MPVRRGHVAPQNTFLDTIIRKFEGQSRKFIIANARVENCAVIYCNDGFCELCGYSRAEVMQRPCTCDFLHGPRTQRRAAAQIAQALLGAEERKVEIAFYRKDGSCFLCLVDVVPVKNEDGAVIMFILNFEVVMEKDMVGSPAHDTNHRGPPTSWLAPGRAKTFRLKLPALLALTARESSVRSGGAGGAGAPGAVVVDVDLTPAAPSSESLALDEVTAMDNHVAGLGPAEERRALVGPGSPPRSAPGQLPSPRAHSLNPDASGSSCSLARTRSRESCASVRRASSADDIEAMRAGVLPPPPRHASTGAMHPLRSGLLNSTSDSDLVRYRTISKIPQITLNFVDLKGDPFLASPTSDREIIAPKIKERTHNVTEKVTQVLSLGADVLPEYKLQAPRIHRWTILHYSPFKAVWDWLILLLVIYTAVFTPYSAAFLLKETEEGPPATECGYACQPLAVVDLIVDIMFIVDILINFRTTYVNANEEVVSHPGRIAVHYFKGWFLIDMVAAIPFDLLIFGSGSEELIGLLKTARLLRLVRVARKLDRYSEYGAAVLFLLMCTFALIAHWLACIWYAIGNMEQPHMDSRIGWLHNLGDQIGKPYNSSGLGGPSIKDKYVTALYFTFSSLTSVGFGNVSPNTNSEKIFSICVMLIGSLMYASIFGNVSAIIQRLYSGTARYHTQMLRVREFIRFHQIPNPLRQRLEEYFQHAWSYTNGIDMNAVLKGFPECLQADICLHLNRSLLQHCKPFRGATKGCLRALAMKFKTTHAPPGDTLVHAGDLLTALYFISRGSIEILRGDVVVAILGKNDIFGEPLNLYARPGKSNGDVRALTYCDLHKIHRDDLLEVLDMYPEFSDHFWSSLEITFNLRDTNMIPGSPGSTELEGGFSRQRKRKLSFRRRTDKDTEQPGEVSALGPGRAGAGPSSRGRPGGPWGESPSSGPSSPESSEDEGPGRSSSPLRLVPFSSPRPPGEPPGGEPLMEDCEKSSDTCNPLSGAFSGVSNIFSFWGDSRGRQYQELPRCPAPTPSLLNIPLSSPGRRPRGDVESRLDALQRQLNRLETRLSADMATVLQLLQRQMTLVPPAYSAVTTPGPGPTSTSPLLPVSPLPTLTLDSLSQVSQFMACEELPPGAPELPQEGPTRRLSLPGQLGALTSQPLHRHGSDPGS
For `c1ccc(Cc2noc(CN3CCN(Cc4ccc5c(c4)OCO5)CC3)n2)cc1`, the “hERG current change (%, negative = inhibition) at 10uM” value is -28.1%.
In the case of `CSCCC(NC(=O)c1ccc(Cl)cc1Cl)C(=O)OCC(N)=O` (centres unmarked) it was -5.4%; in that of `COc1cccc(CN2CCN(c3cccc(C(F)(F)F)c3)CC2)c1OC`, -23.9%; in that of `COc1cc(NC(=O)CN2CCC(Cc3ccccc3)CC2)c(C)cc1[N+](=O)[O-]`, 6.01%.
Consider `O=C(CC1C(=O)NCCN1Cc1ccc(Cl)c(F)c1)NCC1CCOCC1` (centres unmarked), for which the “hERG current change (%, negative = inhibition) at 10uM” value worked out at 9.07%.
In the case of `CCN(CC(=O)NCc1ccc(F)cc1)C(=O)c1ccc(C(=O)c2ccccc2)cc1` it was -42.3%.
In the case of `CCN(CC)c1ccc(/C=C2\SC(N)=NC2=O)cc1` it was 7.42%; in that of `COc1ccc(CCN2CC(C(=O)N(C)Cc3cccnc3)CC2=O)cc1OC` (centres unmarked), 8.53%.
Then `COc1cc(-c2nn3c(-c4cccc(C)c4)nnc3s2)cc(OC)c1OC`, with 13.1%; and `CCCCS(=O)(=O)Nc1ccc(C(=O)NCC2CCCO2)cc1` (centres unmarked), with -4.69%; and `Cc1ccc(N=C(N)N=C(N)N)cc1`, with 16.9%.
As to `Cc1cccc(C)c1NC(=O)CSc1nnc(-c2ccco2)c(-c2ccco2)n1`, the “hERG current change (%, negative = inhibition) at 10uM” value is given as -67.1%.
In the case of `O=C(COc1ccccc1)Nc1nccs1` it was -13.5%; in that of `CC(NC(=O)c1ccc2ccccc2n1)c1ccccc1` (centres unmarked), -6.17%.
Then `CSCCC(=O)N1CCCC(CNC(=O)c2ccc(-c3ccccc3)cc2)C1` (centres unmarked), with -73.2%; and `COc1ccc2[nH]c(=O)c(CN(C(=O)c3cccnc3)c3cccc(C)c3)cc2c1`, with 11.5%.
In the case of `O=C1OCCC1Sc1nc2ccccc2n1Cc1ccccc1` (centres unmarked) it was -46.3%.
With `Fc1ccc(OCCCCCN2CCCC2)cc1`, the “hERG current change (%, negative = inhibition) at 10uM” value was 4.62%.
On to `Cc1cc(C(=O)CN2C(=O)NC3(CCCCC3)C2=O)c(C)n1-c1ccc2c(c1)OCO2`, for which the “hERG current change (%, negative = inhibition) at 10uM” value is reported as -56.4%.
Turning to `COc1ccc(C2CC(c3cccs3)=NN2C(=O)CSC2=NCCS2)cc1` (centres unmarked), the “hERG current change (%, negative = inhibition) at 10uM” value was -11%.
In the case of `CCN(C1=NS(=O)(=O)c2ccccc21)N(CC)S(=O)(=O)c1ccc(C)cc1`, the “hERG current change (%, negative = inhibition) at 10uM” value amounted to 19.8%.
Regarding `CCCCCCNCC(=O)N1CCC(Cc2ccccc2)CC1`, the “hERG current change (%, negative = inhibition) at 10uM” value is given as -71.7%.
Then `CCCCCn1c(C)c2c(OCC)cccc(=O)c2c1C`, with -69%; and `CCOC(=O)c1c(CN2CCN(Cc3ccccc3)CC2)n(C)c2cc(Br)c(OC)cc12`, with 7.08%; and `OC(COC(c1ccccc1)c1ccccc1)CN1CCN(c2cccc(Cl)c2)CC1` (centres unmarked), with 6.16%.
In the case of `CC#CP(=O)(OCC)C(O)(c1ccccc1)C(F)(F)F` (centres unmarked), the “hERG current change (%, negative = inhibition) at 10uM” value is -3.29%.
On to `COC(=O)c1[nH]c2cc(OC)ccc2c1NC(=O)CCN1CCN(c2ccccc2)CC1`, for which the “hERG current change (%, negative = inhibition) at 10uM” value was -67%.
As to `COc1cccc(OC)c1C(=O)Nc1ccc2c(c1)Cc1ccccc1-2`, the “hERG current change (%, negative = inhibition) at 10uM” value is reported as 15.5%.
Consider `O=C(O)C(=O)O.O=C(c1ccco1)N1CCN(Cc2cccc([N+](=O)[O-])c2)CC1`, for which the “hERG current change (%, negative = inhibition) at 10uM” value is given as -20.3%.
In the case of `OCC[C@@H]1C[C@@H](O)[C@H](O)[C@@]2(CCCO2)O1` it was 6.76%; in that of `COC(=O)c1ccccc1S(=O)(=O)N1CCC(C(=O)OCC(=O)c2ccccc2OC)CC1`, -16.8%.
In the case of `O=C(CSc1nc(=O)n(CCCN2CCOCC2)c2c1CCC2)Nc1cccc(F)c1` it was -37.4%; in that of `O=C(N=C1SC2CS(=O)(=O)CC2N1c1ccc(Cl)cc1Cl)C1CC1` (centres unmarked), -7.48%; in that of `COc1ccc2cc(C(=O)C3CCCN(Cc4cccc(C)n4)C3)ccc2c1` (centres unmarked), -66.5%.
Turning to `O=C(NCCCN1CCN(CCCNC(=O)c2ccc(F)cc2)CC1)c1ccc(F)cc1`, the “hERG current change (%, negative = inhibition) at 10uM” value is -51.1%.
As to `COc1cccc(CC2(CO)CCN(Cc3ccc4cccc(F)c4n3)CC2)c1`, the “hERG current change (%, negative = inhibition) at 10uM” value was -64.4%.
For `O=C(OCc1cccc(Cl)c1)c1cc([N+](=O)[O-])ccc1N1CCOCC1`, the “hERG current change (%, negative = inhibition) at 10uM” value was found to be -38.7%.
In the case of `Nc1ccncc1` it was 5%.
Turning to `CCN1CCN(c2ccc([N+](=O)[O-])cc2S(=O)(=O)N2CCOCC2)CC1`, the “hERG current change (%, negative = inhibition) at 10uM” value was -43.9%.
Turning to `Cn1cnnc1Sc1cc(N2CCNCC2)ccc1[N+](=O)[O-]`, the “hERG current change (%, negative = inhibition) at 10uM” value is on record as 7.66%.
`COc1ccc(N(CC(=O)N2CCN(Cc3ccc4c(c3)OCO4)CC2)S(=O)(=O)c2ccc(F)cc2)cc1`: the “hERG current change (%, negative = inhibition) at 10uM” value was -84.6%.
In the case of `O=C(CN1CCN(S(=O)(=O)c2ccccc2)CC1)Nc1ccc(Cl)cn1` it was -29.5%; in that of `Cc1cc(C(=O)N2CCN(Cc3ccccc3)CC2)ccc1[N+](=O)[O-]`, -32%.
Consider `CCOC(=O)c1c(C)n(Cc2ccco2)c2c1cc(O)c1ccccc12`, for which the “hERG current change (%, negative = inhibition) at 10uM” value is 6.11%.

The values above are taken from article PMC4336329 (PLoS ONE, 2015).
